Giardia kill = Giardia lamblia killing; Giardia lamblia trophozoite viability; AID 540267; activity change, % at 7.66 µM, hits read low; actives 0.15% (n = 340,000); in the data active means activity change below about -80%; inconclusive means between about -30% and that limit;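 further: parasites exposed to compound for two days anaerobically before the ATP read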
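Luminescence from cellular ATP indicates surviving trophozoites (100 cells/well) following 48 hrs anaerobic compound treatment at 37 deg C; signal develops 15-30 min at room temperature.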
FBPA coupling cs = inhibits coupling enzyme system, counter-screen for aldolase hits | coupling enzyme system counterscreen, AmpLite Red fluorescence | activity change, negative = inhibition, % at 58.2 µM, hits read low | actives 0.67% (n = 290,000); in the data active means activity change below about -30%
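First, compound is pin-transferred into glyceraldehyde-3-phosphate coupling-enzyme reagent at 57.5 uM final and held 10 min at RT. Next, substrate, coupling system and AmpLite Red are added. After 20 min RT, fluorescence (525/598 nm) is read.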
ELG1 repair inh = ELG1-dependent DNA repair inhibition; HEK293T ELG1-luciferase reporter, luminescence, 16 h; DNA damage induced by 5-fluorouridine; Potency, µM (titrated, usually from 46.1 µM), usual class: inhibitors; actives 2.3% (n = 330,000); further: nearly all actives have a fitted effect of over 55% in size
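Overnight (16 hr) co-exposure of 2,000 cells/well to 5-fluorouridine and compound at 37 °C preceded detection. Luciferase was quantified via ONE-Glo luminescence; loss of signal denotes inhibition.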
Sfp PPTase inh = Sfp phosphopantetheinyl transferase inhibition; Q9F4F7; Biochemical Sfp PPTase activity, qHTS; Potency, µM, most hits filed as inhibitors; actives 3.5% (n = 310,000); AID 1490;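 further: the enzyme is Sfp with the accession as filed and its product quenches rhodamine fluorescence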
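Buffer: 50 mM Hepes-Na pH 7.6, 10 mM MgCl2, 0.01% Nonidet P-40, 0.01% BSA. Enzyme 15 nM, pre-exposed to compound 15 min; substrates then added and fluorescence change tracked over 30 min.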
Numbers stand for hits; 0 = inactive; ? = inconclusive; - = no result given. Compounds with a hit are over-represented: about 5.5% of the library has one in this group of screens. Unless noted, the call rests on the fitted dose curve; in most records, active means well fitted curve in the direction sought with a large enough effect; inconclusive means small, poorly fitted or top-dose-only effect, or another doubt; inactive means no such curve, though single readings can be large; an effect the other way counts as inactive or inconclusive.

SMILES | Giardia kill | FBPA coupling cs | ELG1 repair inh | Sfp PPTase inh
CS(=O)(=O)OCC(O)C(O)COS(C)(=O)=O (stereo not given) | - | - | - | 0
CC(C)Cc1c2c([nH]c(=S)c1C#N)CCCC2 | 0 | 0 | 0 | 2µM
COc1ccc(-c2c(C)nn3c(N4CCC5(CC4)OCCO5)cc(C)nc23)cc1OC | 0 | 0 | 0 | 0
CCn1c(N)c(C(=O)Nc2ccccc2C(=O)OC)sc1=S | 0 | 0 | 0 | 35µM
COc1ccc(C2/C=C\CN(CC(C)C)C(C)C(=O)N2Cc2ccc(F)cc2)cc1 (stereo not given) | 0 | 0 | - | 0
CS(=O)(=O)N1CCN(c2ccccc2NC(=O)c2ccc(-c3ccc(Br)cc3)o2)CC1 | 0 | 0 | 15µM | 0
OCC[C@H]1C[C@@H](O)[C@H](O)[C@@]2(CCc3ccccc3O2)O1 | 0 | - | 0 | -
COc1cc(/C=C/c2noc(-c3ccccc3O)n2)cc(OC)c1OC | 0 | 0 | ? | 0
Cc1ccccc1-n1c(=O)cc(N2CCN(C(=O)c3ccco3)CC2)[nH]c1=O | 0 | 0 | 0 | 79µM
O=C(/C=C/c1ccco1)Nc1ccc(S(=O)(=O)N2CCOCC2)cc1 | 0 | 0 | 0 | 0
CCCC1(C(=O)OC)NC(c2ccc(OC)cc2OC)C2C(=O)N(c3cccc(C(C)=O)c3)C(=O)C21 (stereo not given) | 0 | 0 | ? | 0
CCc1n[nH]c(=S)n1/N=C/c1cc(OC)cc([N+](=O)[O-])c1O | 0 | 0 | ? | 22µM
O=C(N=C1SC2CS(=O)(=O)CC2N1c1ccc(F)cc1)C1CC1 (stereo not given) | 0 | 0 | 0 | 0
COc1ccccc1CC(=O)Nc1nc(-c2ccc(F)c(F)c2)cs1 | 0 | 0 | 0 | 0
COc1ccc(CC(=O)Nc2cc(S(=O)(=O)N3CCOCC3)ccc2N2CCOCC2)cc1 | 0 | 0 | 0 | 0
O=C(c1cc(-c2ccccc2Cl)nc2ccccc12)N1CCN(c2ccccn2)CC1 | 0 | - | 23µM | -
Cc1ccc(N(Cc2cc3ccccc3[nH]c2=O)C(=O)c2ccco2)c(C)c1 | 0 | 0 | 0 | 0
CC(=O)NC(=S)Nc1ccc(NC(=S)NC(=O)/C=C/c2ccco2)cc1 | 0 | 0 | 0 | 0
O=C(OCC(=O)N1CCc2ccccc21)c1c2c(nc3ccccc13)CCCCC2 | 0 | 0 | 23µM | 0
O=C(CNC(=O)c1ccccc1Br)Nc1cccc(S(=O)(=O)Nc2ccccc2Cl)c1 | 0 | - | - | -
O=C(NC1CCCCCC1)C(=S)NC1CCCCC1 | 0 | 0 | ? | 20µM
CC(=O)c1cccc(NC(=O)Cn2cnc(S(=O)(=O)N3CCOCC3)c2)c1 | 0 | - | 0 | 0
Cc1ncc(CO)c2c1Oc1nc(-c3ccccc3)nc(SCC(=O)N3CCCCC3)c1C2 | 0 | - | ? | 0
CCCCCC(=O)Nc1cccc(C2=NOC3(C2)C[C@@H](C(N)=O)N(C(=O)Cc2ccc([N+](=O)[O-])cc2)C3)c1 (stereo not given in full) | 0 | 0 | 13µM | 0
CCCOc1ccc(-c2c(=O)n(O)c3ccccc3[n+]2[O-])cc1 | 0 | 0 | ? | 0
SMILES | Giardia kill | FBPA coupling cs | ELG1 repair inh | Sfp PPTase inh
CCC(=O)NC(NC(=S)Nc1cccc2cccnc12)C(Cl)(Cl)Cl (stereo not given) | 0 | 0 | 0 | 0
CCOC(=O)C1=C(C)NC(=O)NC1c1cc2c(cc1Br)OCO2 (stereo not given) | 0 | 0 | 0 | 0
CCC(CO)Oc1cc(NC(=O)c2ccccc2F)c2ncn(C(C)C)c2c1 (stereo not given) | 0 | - | 5.2µM | -
COc1ccc(C(CCNCc2ccc(F)cc2)c2ccc(F)cc2)cc1 (stereo not given) | 0 | 0 | 0 | 56µM
Cc1cc(C(C)(C)C)c(OC(=O)[C@@H]2OC(c3ccccc3)=C[C@H]2c2ccccc2)c(C(C)(C)C)c1 | 0 | - | 0 | -
O=C(CN1C(=O)NC2(CCCCCCC2)C1=O)NCc1ccccc1 | 0 | - | 0 | -
CCCCCCCCn1c2c(c(=N)c3ccccc31)CCC2 | 0 | 0 | 0 | 0
COc1cccc(C=NNc2nc3ccccc3s2)c1OC | 0 | - | - | -
Cc1ccc(NC(=O)c2cccnc2C(=O)O)nc1 | 0 | 0 | ? | 56µM
COc1ccc(C(=O)N/N=C/C(C)c2ccccc2)cc1OC (stereo not given) | 0 | 0 | 0 | 0
COc1cc2nc(CN(C)CC(=O)Nc3ccc(N4CCOCC4)cc3)[nH]c(=O)c2cc1OC | 0 | 0 | ? | 3.5µM
COc1ccc(CCNC(=O)CC(C)(C)CC2=NS(=O)(=O)c3ccccc3N2)cc1OC | 0 | - | 0 | 0
CNc1ccc(Br)cc(C(=O)/C=C/c2ccc(Cl)cc2Cl)c1=O | 0 | 0 | ? | 14µM
O=C(/C=C/c1ccccc1)Nc1cccnc1Cl | 0 | 0 | ? | 0
CN(C)CC(CCC(CN(C)C)C(O)(c1ccccc1)c1ccccc1)C(O)(c1ccccc1)c1ccccc1 (stereo not given) | 0 | 0 | 18µM | 0
Cc1ccc(NC(=S)NNC(=S)NCc2ccccc2)cc1 | 0 | 0 | 0 | 56µM
O=C(O)/C=C/C(=O)Nc1ccccc1-c1ccccc1 | 0 | 0 | 0 | 31.6µM
Cc1ccccc1CS(=O)(=O)c1nnc([C@H](CC(C)C)NC(=O)OC(C)(C)C)o1 | 0 | 0 | 0 | 22µM
COCCCNCCOCCSc1ccc(Cl)cc1 | 0 | 0 | 0 | 50µM
CCCCCC/C=C/c1ccc(C2C3C=CCC(C)C3C(=O)N2Cc2ccccc2)c(F)c1 (stereo not given) | 0 | 0 | - | 0
Cc1ccc2c(Cl)c(C(=O)Nc3cccnc3)sc2c1 | 0 | 0 | 8.2µM | ?
NC(=O)[C@H]1CC2(CC(c3cccc(NC(=O)COc4ccc(Cl)cc4)c3)=NO2)CN1C(=O)Cc1ccc([N+](=O)[O-])cc1 (stereo not given in full) | 0 | 0 | 2.1µM | 0
Cc1ccc(NC(=O)c2ccc3ncsc3c2)cc1S(=O)(=O)N(C)C | - | 0 | ? | 56.2µM
S=C(Nc1ccc(Cl)c(Cl)c1)N1CCOCC1 | 0 | 0 | 0 | 0
Cc1ccc(C2C(C#N)=C(N)Oc3c2sc2ccccc32)o1 (stereo not given) | - | 0 | 0 | 56.2µM
SMILES | Giardia kill | FBPA coupling cs | ELG1 repair inh | Sfp PPTase inh
Cc1cc(C)c(C)c(S(=O)(=O)N2CCN(C(=O)c3cc(S(=O)(=O)N4CCOCC4)ccc3F)CC2)c1C | 0 | - | 0 | -
CSc1nc(N)nc2c1ncn2CC(=O)NCc1ccc2[nH]ccc2c1 | 0 | - | 23µM | -
COc1cccc(C(=O)NCCSc2c(C)[nH]c3ccccc23)c1OC | 0 | 0 | 23µM | 0
N#C/C(=C\C=C\c1ccccc1)C(=O)Nc1ccccc1 | 0 | 0 | 0 | 0
Cc1c(C(=O)OCC(=O)N2CCN(c3ccccc3)CC2)oc2ccccc12 | 0 | - | ? | -
N#C/C(=C/C=C/c1ccccc1)C(=O)Nc1ccccc1 | 0 | 0 | 5.8µM | 0
CCOC(=O)CC(NC(=O)Cc1cccs1)c1ccccc1Cl (stereo not given) | 0 | 0 | 0 | 0
O=C(Cn1nc(-c2ccco2)ccc1=O)Nc1ccc(Cl)c(Cl)c1 | 0 | 0 | 0 | 56.2µM
Cc1cccc2cn[nH]c12 | 0 | 0 | 0 | 0
CC(C)=NOCc1cccc(-c2cc(-c3ccccc3)no2)c1 | - | 0 | - | 0

Screens: PubChem BioAssay, National Center for Advancing Translational Sciences (NCATS)
